# Data reported in article PMC12820563, “FoxP3 forms a head-to-head dimer in vivo and stabilizes its multimerization on adjacent microsatellites”.
# Over roughly 16,000 sequences, “rpm ratio (pull-down/input)” has its median near 0.5; the highest 2% begin near 5.5. The sample holds the highest values, similar sequences and a random draw of the others, so the mix is not that of the screen.
# Biological target: T1, MBP-FoxP3dN (Mus musculus, UniProt Q99JB6 188-423)
# T1 sequence: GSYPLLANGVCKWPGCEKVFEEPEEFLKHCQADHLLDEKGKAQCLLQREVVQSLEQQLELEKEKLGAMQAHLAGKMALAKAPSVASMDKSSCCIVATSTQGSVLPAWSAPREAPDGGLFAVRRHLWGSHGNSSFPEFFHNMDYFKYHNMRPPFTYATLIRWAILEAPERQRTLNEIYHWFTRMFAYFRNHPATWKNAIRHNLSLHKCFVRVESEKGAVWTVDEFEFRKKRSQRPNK
# Experiment: PD-seq (MBP pull-down with sequencing); 20 mM Tris-HCl pH 7.5, 100 mM NaCl, 1.5 mM MgCl2, 0.4 uM protein, 0.1 uM dsDNA library, 30 min, room temperature, amylose pull-down; high values mean tight binding
# Details: protein: recombinant; tags: His6-MBP; chain copies: 2; dsDNA, one strand shown
# Procedure, shortened: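 E. coli-expressed mouse FoxP3 or FoxP1 fragment, N-terminus removed and tagged with His6-MBP, was used at 0.4 µM against 0.1 µM of a Klenow-filled degenerate double-stranded DNA library. After 30 min at room temperature in Tris pH 7.5 buffer with NaCl and MgCl2, complexes were pulled down on amylose resin and washed three times. Binding is pull-down over input reads-per-million enrichment from pooled replicates of the proteinase K-released, PCR-barcoded, Illumina-sequenced DNA.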
row,Sequence,binding signal
1,GATGATTGTTCTCCCAGCTGATGAATTATCCTGCTCGAGTAAACAAATTTTCCTAATCTTTCTGTTCAAGCGCCATCTAC,0.234 RPM ratio (pull-down/input)
2,GATGATTGTTCTCCCAGCTGATGAATTCTCCCGTTCGAGTAAACAAATTTTCCTAATCTTTCTGTTCAAGCGCCATCTAC,0.247 RPM ratio (pull-down/input)
3,GATGATTGTTCTCCCAGCTGATGAATTTGTGTATTCGAGTAAACAAATTTTCCTAATCTTTCTGTTCAAGCGCCATCTAC,6.95 RPM ratio (pull-down/input)
4,GATGATTGTTCTCCCAGCTGATGAATTGCATTCGTCGAGTAAACAAATTTTCCTAATCTTTCTGTTCAAGCGCCATCTAC,3.88 RPM ratio (pull-down/input)
5,GATGATTGTTCTCCCAGCTGATGAATTCTCGGCATCGAGTAAACAAATTTTCCTAATCTTTCTGTTCAAGCGCCATCTAC,0.601 RPM ratio (pull-down/input)
6,GATGATTGTTCTCCCAGCTGATGAATTCGTGCATTCGAGTAAACAAATTTTCCTAATCTTTCTGTTCAAGCGCCATCTAC,6.29 RPM ratio (pull-down/input)
7,GATGATTGTTCTCCCAGCTGATGAATTCCGAACTTCGAGTAAACAAATTTTCCTAATCTTTCTGTTCAAGCGCCATCTAC,0.253 RPM ratio (pull-down/input)
8,GATGATTGTTCTCCCAGCTGATGAATTATCGCATTCGAGTAAACAAATTTTCCTAATCTTTCTGTTCAAGCGCCATCTAC,6.64 RPM ratio (pull-down/input)
9,GATGATTGTTCTCCCAGCTGATGAATTGTCCTACTCGAGTAAACAAATTTTCCTAATCTTTCTGTTCAAGCGCCATCTAC,0.368 RPM ratio (pull-down/input)
10,GATGATTGTTCTCCCAGCTGATGAATTTCGCATGTCGAGTAAACAAATTTTCCTAATCTTTCTGTTCAAGCGCCATCTAC,5.75 RPM ratio (pull-down/input)
11,GATGATTGTTCTCCCAGCTGATGAATTTTAGTTATCGAGTAAACAAATTTTCCTAATCTTTCTGTTCAAGCGCCATCTAC,1.33 RPM ratio (pull-down/input)
12,GATGATTGTTCTCCCAGCTGATGAATTCCTCGCTTCGAGTAAACAAATTTTCCTAATCTTTCTGTTCAAGCGCCATCTAC,0.285 RPM ratio (pull-down/input)
13,GATGATTGTTCTCCCAGCTGATGAATTGGGAGATTCGAGTAAACAAATTTTCCTAATCTTTCTGTTCAAGCGCCATCTAC,0.372 RPM ratio (pull-down/input)
14,GATGATTGTTCTCCCAGCTGATGAATTTGTAATCTCGAGTAAACAAATTTTCCTAATCTTTCTGTTCAAGCGCCATCTAC,3.82 RPM ratio (pull-down/input)
15,GATGATTGTTCTCCCAGCTGATGAATTCTCAGCATCGAGTAAACAAATTTTCCTAATCTTTCTGTTCAAGCGCCATCTAC,0.635 RPM ratio (pull-down/input)
16,GATGATTGTTCTCCCAGCTGATGAATTGTCAGAGTCGAGTAAACAAATTTTCCTAATCTTTCTGTTCAAGCGCCATCTAC,0.234 RPM ratio (pull-down/input)

row,Sequence,binding signal
1,GATGATTGTTCTCCCAGCTGATGAATTCGAGTTATCGAGTAAACAAATTTTCCTAATCTTTCTGTTCAAGCGCCATCTAC,0.746 RPM ratio (pull-down/input)
2,GATGATTGTTCTCCCAGCTGATGAATTTTATGTGTCGAGTAAACAAATTTTCCTAATCTTTCTGTTCAAGCGCCATCTAC,2.49 RPM ratio (pull-down/input)
3,GATGATTGTTCTCCCAGCTGATGAATTTGTATTTTCGAGTAAACAAATTTTCCTAATCTTTCTGTTCAAGCGCCATCTAC,4.85 RPM ratio (pull-down/input)
4,GATGATTGTTCTCCCAGCTGATGAATTGGACCATTCGAGTAAACAAATTTTCCTAATCTTTCTGTTCAAGCGCCATCTAC,0.374 RPM ratio (pull-down/input)
5,GATGATTGTTCTCCCAGCTGATGAATTATGCCACTCGAGTAAACAAATTTTCCTAATCTTTCTGTTCAAGCGCCATCTAC,6.25 RPM ratio (pull-down/input)
6,GATGATTGTTCTCCCAGCTGATGAATTTCATGATTCGAGTAAACAAATTTTCCTAATCTTTCTGTTCAAGCGCCATCTAC,0.692 RPM ratio (pull-down/input)
7,GATGATTGTTCTCCCAGCTGATGAATTTTCCGCATCGAGTAAACAAATTTTCCTAATCTTTCTGTTCAAGCGCCATCTAC,1.07 RPM ratio (pull-down/input)
8,GATGATTGTTCTCCCAGCTGATGAATTTGGACTGTCGAGTAAACAAATTTTCCTAATCTTTCTGTTCAAGCGCCATCTAC,0.82 RPM ratio (pull-down/input)
9,GATGATTGTTCTCCCAGCTGATGAATTATATTTATCGAGTAAACAAATTTTCCTAATCTTTCTGTTCAAGCGCCATCTAC,5.59 RPM ratio (pull-down/input)
10,GATGATTGTTCTCCCAGCTGATGAATTGTGTTTTTCGAGTAAACAAATTTTCCTAATCTTTCTGTTCAAGCGCCATCTAC,6.66 RPM ratio (pull-down/input)
11,GATGATTGTTCTCCCAGCTGATGAATTTTTCTACTCGAGTAAACAAATTTTCCTAATCTTTCTGTTCAAGCGCCATCTAC,0.279 RPM ratio (pull-down/input)
12,GATGATTGTTCTCCCAGCTGATGAATTTTTGCTGTCGAGTAAACAAATTTTCCTAATCTTTCTGTTCAAGCGCCATCTAC,0.548 RPM ratio (pull-down/input)
13,GATGATTGTTCTCCCAGCTGATGAATTTCTGGTGTCGAGTAAACAAATTTTCCTAATCTTTCTGTTCAAGCGCCATCTAC,0.353 RPM ratio (pull-down/input)
14,GATGATTGTTCTCCCAGCTGATGAATTGTATGATTCGAGTAAACAAATTTTCCTAATCTTTCTGTTCAAGCGCCATCTAC,2.94 RPM ratio (pull-down/input)
15,GATGATTGTTCTCCCAGCTGATGAATTTGTTTCCTCGAGTAAACAAATTTTCCTAATCTTTCTGTTCAAGCGCCATCTAC,5.92 RPM ratio (pull-down/input)
